“And” between values parts separate entries of the source, which are not always exact repeats. Identical values can stand only once. Among all 5,500 compounds or so, about 2,000 (36%) were called active. Inconclusive results (about 18%) are left out. Cut-off read from the data, not from the text of the source: active = normalized growth mostly below about 0.91 (no sharp cut-off); inconclusive = no clear call, values can overlap the other calls; inactive = mostly above about 0.92. The list shows a part of the results.
Experiment: chemical genetic growth profiling, strain panel (AID 1159580);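 note: tested at 20 µM; growth read once vehicle control cultures reached saturation at 30 °C; 1 = growth at the plate median or of vehicle wells; lower values mean less growth of the strain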
Conditions: S. cerevisiae deletion strains, growth OD

Measured: normalized growth

CC(=O)[O][Hg][c]1ccccc1
active: locus YAL013W, strain DEP1, hits give low values 0.0588 | locus YAL021C, strain ccr4, hits give low values 0.0671 | locus YAL026C, strain drs2, hits give low values 0.0633 | locus YAL030W, strain snc1, hits give low values 0.0569 | locus YBL061C, strain skt5, hits give low values 0.0592 | locus YBR009C, strain hhf1, hits give low values 0.066 | locus YBR021W, strain FUR4, hits give low values 0.089 | locus YBR023C, strain chs3, hits give low values 0.0614 | locus YBR171W, strain sec66, hits give low values 0.0817 | locus YBR229C, strain ROT2, hits give low values 0.0467 | locus YBR231C, strain swc5, hits give low values 0.0619 | locus YBR279W, strain paf1, hits give low values 0.0597 | locus YCL011C, strain gbp2, hits give low values 0.0585 | locus YCL016C, strain dcc1, hits give low values 0.0648 | locus YCL029C, strain bik1, hits give low values 0.0611 | locus YCL061C, strain MRC1, hits give low values 0.066 | locus YCL069W, strain vba3, hits give low values 0.062 | locus YCR088W, strain abp1, hits give low values 0.0606 | locus YDL005C, strain med2, hits give low values 0.0736 | locus YDL035C, strain GPR1, hits give low values 0.0539 | locus YDL040C, strain nat1, hits give low values 0.0587 | locus YDL074C, strain BRE1, hits give low values 0.0962 | locus YDL101C, strain DUN1, hits give low values 0.0592 | locus YDL134C, strain PPH21, hits give low values 0.0501 | locus YDL185W, strain tfp1, hits give low values 0.0588 | locus YDL192W, strain arf1, hits give low values 0.0622 | locus YDR001C, strain nth1, hits give low values 0.0585 | locus YDR069C, strain doa4, hits give low values 0.063 | locus YDR101C, strain arx1, hits give low values 0.0626 | locus YDR137W, strain rgp1, hits give low values 0.0849 | locus YDR150W, strain NUM1, hits give low values 0.0584 | locus YDR159W, strain sac3, hits give low values 0.0919 | locus YDR162C, strain NBP2, hits give low values 0.0545 | locus YDR195W, strain ref2 0.124 | locus YDR297W, strain sur2, hits give low values 0.0565 | locus YDR318W, strain mcm21, hits give low values 0.0644 | locus YDR334W, strain swr1, hits give low values 0.0648 | locus YDR335W, strain msn5, hits give low values 0.0613 | locus YDR388W, hits give low values 0.0584 | locus YDR392W, strain spt3, hits give low values 0.1 | locus YDR502C, strain sam2, hits give low values 0.0611 | locus YEL003W, strain gim4, hits give low values 0.0567 | locus YEL037C, strain rad23, hits give low values 0.0594 | locus YEL061C, strain CIN8 (second series), hits give low values 0.0646 | locus YEL061C, strain CIN8, hits give low values 0.0509 | locus YER015W, strain faa2, hits give low values 0.0603 | locus YER016W, strain bim1, hits give low values 0.0596 | locus YER110C, hits give low values 0.079 | locus YER111C, strain swi4, hits give low values 0.0727 | locus YER155C, strain BEM2 (second series), hits give low values 0.0919 | locus YER155C, strain BEM2, hits give low values 0.066 | locus YER167W, strain BCK2, hits give low values 0.0545 | locus YFR010W, strain ubp6, hits give low values 0.0677 | locus YGL078C, strain dbp3, hits give low values 0.0571 | locus YGL086W, strain mad1, hits give low values 0.0571 | locus YGL167C, strain pmr1, hits give low values 0.073 | locus YGL173C, strain kem1, hits give low values 0.0683 | locus YGL227W, strain vid30, hits give low values 0.0651 | locus YGL240W, strain doc1, hits give low values 0.077 | locus YGL248W, strain PDE1, hits give low values 0.0503 | locus YGL253W, strain hxk2, hits give low values 0.055 | locus YGR078C, strain PAC10, hits give low values 0.0552 | locus YGR135W, strain pre9, hits give low values 0.0651 | locus YGR229C, strain SMI1, hits give low values 0.0631 | locus YGR252W, strain gcn5, hits give low values 0.166 | locus YHR013C, strain ard1, hits give low values 0.105 | locus YHR027C, strain rpn1, hits give low values 0.0615 | locus YHR030C, strain SLT2, hits give low values 0.0511 and 0.112 | locus YHR079C, strain IRE1 (second series), hits give low values 0.0572 | locus YHR079C, strain IRE1, hits give low values 0.12 | locus YHR094C, strain hxt1, hits give low values 0.0582 | locus YHR129C, strain ARP1, hits give low values 0.0567 | locus YHR142W, strain chs7, hits give low values 0.0763 | locus YHR200W, strain rpn10, hits give low values 0.0605 | locus YIL066C, strain RNR3, hits give low values 0.059 | locus YIL073C, strain SPO22, hits give low values 0.112 | locus YIL125W, strain kgd1, hits give low values 0.0567 | locus YIR030C, strain dcg1, hits give low values 0.0603 | locus YJL092W, strain hpr5, hits give low values 0.0589 | locus YJL095W, strain BCK1 (second series), hits give low values 0.0569 | locus YJL095W, strain BCK1, hits give low values 0.0577 and 0.107 | locus YJL115W, strain asf1, hits give low values 0.0743 | locus YJL129C, strain trk1, hits give low values 0.0912 | locus YJL134W, strain LCB3, hits give low values 0.0514 | locus YJL154C, strain vps35, hits give low values 0.0614 | locus YJL164C, strain tpk1, hits give low values 0.0658 | locus YJL166W, strain qcr8, hits give low values 0.0602 | locus YJL168C, strain set2, hits give low values 0.0596 | locus YJL187C, strain SWE1 (second series), hits give low values 0.0495 | locus YJL187C, strain SWE1, hits give low values 0.0566 | locus YJR043C, strain POL32, hits give low values 0.069
